Reference: PubChem BioAssay (Tox21)
Inconclusive results are not listed. Calls of active or inactive are those of the source. Unless noted, calls follow the shape of the dose curve; as a rule, active = well fitted curve in the direction sought with a large enough effect in the repeat runs; inconclusive = weak or mixed curves; inactive = no such curve, though single readings can be large; an effect the other way counts as inactive or inconclusive.

Experiments:
[1] = qHTS assay to identify small molecule antagonists of the progesterone receptor (PR) signaling pathway - cell viability counter screen (AID 1346798); also: nearly all actives have a fitted effect of over 50% in size; also: potency is read from the fitted curve at half-maximal effect
Summary of the method: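 Cytotoxicity read as CellTiter-Glo luminescence (30 min, room temperature) in the same wells as the beta-lactamase readout. HEK293T PR-UAS-bla cells in charcoal-stripped 2% FBS received compound and R5020, then 16 h at 37C, 5% CO2.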

[2] = qHTS assay to identify small molecule antagonists of the TGF-beta/Smad signaling pathway - cell viability counter screen (AID 1346824); also: nearly all actives have a fitted effect of over 50% in size; also: potency is read from the fitted curve at half-maximal effect
Summary of the method: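 SBE-bla HEK 293T cells were plated overnight at 37 C, then given compounds in DMSO plus TGF-beta1 (added as 0.25 ng/mL solution) for 5 hr. After the bla read, CellTiter-Glo was added to the same wells and luminescence read after 30 min at room temperature.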

[3] = qHTS assay to identify small molecule agonists of the TGF-beta/Smad signaling pathway - cell viability counter screen (AID 1346829); also: nearly all actives have a fitted effect of over 45% in size; also: potency is read from the fitted curve at half-maximal effect
Summary of the method: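 Same-well cytotoxicity: CellTiter-Glo added after the 2 hr room-temperature beta-lactamase substrate step, luminescence measured 30 min later; cells had 5 hr of compound at 37 C.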

[4] = qHTS assay to identify small molecule agonists of the TGF-beta/Smad signaling pathway (AID 1346859; active = well fitted activation curve with a large enough effect in the signal ratio in the repeat runs, not every such curve was filed as active; the % refers to the signal ratio; also: series mostly up to about 77 µM; % is scaled to controls: 0 for no effect and ±100 for the full control effect)
Summary of the method: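 Fluorescence (ex 405 nm; em 460 and 530 nm) was read 2 h after LiveBLAzer FRET substrate at RT. The preceding compound treatment of overnight-plated SBE-bla HEK293T cells lasted 5 h at 37 C.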

[5] = biological target: Thyrotropin-releasing hormone receptor (Homo sapiens) (UniProt P34981); test: qHTS assay to identify small molecule antagonists of the thyrotropin-releasing hormone receptor (TRHR) signaling pathway (AID 1346877; active = well fitted inhibition curve with a large enough effect in the repeat runs, not every such curve was filed as active; also: potency is read from the fitted curve at half-maximal effect)
Summary of the method: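 TRHR-expressing HEK293 cells loaded with calcium dye for 2 h at 37 C; compounds pre-incubated 5 min at room temperature before TRH challenge at 1 nM final. Intracellular calcium fluorescence read kinetically for 3 min; 15 concentrations in triplicate.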

[6] = biological target: Thyrotropin-releasing hormone receptor (Homo sapiens) (UniProt P34981); test: qHTS assay to identify small molecule agonists of the thyrotropin-releasing hormone receptor (TRHR) signaling pathway (AID 1346891; calls by dose curve; also: potency is read from the fitted curve at half-maximal effect; as to activation: series mostly up to about 58 µM; % is scaled to controls: 0 for no effect and ±100 for the full control effect)
Summary of the method: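 Agonist-mode intracellular calcium readout: kinetic fluorescence over 3 min at 1 s intervals after compound addition to TRHR-HEK293 cells (18 h seeded, 2 h dye-loaded at 37 C). Fifteen concentrations, triplicates.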

[7] = Caspase-3/7 induction in HepG2 cells by small molecules, qHTS assay (AID 1346978); also: nearly all actives have a fitted effect of over 15% in size; also: potency is read from the fitted curve at half-maximal effect
Summary of the method: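 Wild-type HepG2 cells (2,000/well) were settled 5 h at 37 C, 5% CO2, then exposed to compounds in DMSO for 17 h. Caspase-3/7 activity was read by luminescence 30 min after adding Caspase-Glo 3/7 reagent at room temperature.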

[8] = Caspase-3/7 induction in CHO-K1 cells by small molecules, qHTS cell viability counter screen (AID 1346979); also: nearly all actives have a fitted effect of over 35% in size; also: potency is read from the fitted curve at half-maximal effect
Summary of the method: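 Cytotoxicity counter screen: CellTiter-Fluor added to compound-treated wild-type CHO-K1 cells at 16 h (37C, 5% CO2), fluorescence measured 1 h later; same wells as caspase-3/7 measurement.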

[9] = Caspase-3/7 induction in CHO-K1 cells by small molecules, qHTS assay (AID 1346980); also: nearly all actives have a fitted effect of over 15% in size; also: potency is read from the fitted curve at half-maximal effect
Summary of the method: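 Wild-type cells were seeded at 1,500 per well and settled 5 hr at 37 C, 5% CO2, then exposed to DMSO-dissolved compounds for 17 hr. Caspase-Glo 3/7 reagent was added, and luminescence was read after 30min at room temperature.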

[10] = Caspase-3/7 induction in HepG2 cells by small molecules, qHTS cell viability counter screen (AID 1346981); also: nearly all actives have a fitted effect of over 30% in size; also: potency is read from the fitted curve at half-maximal effect
Summary of the method: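 Wild-type HepG2 cells, 2,000/well, settled 5 hr at 37 C, 5% CO2 before compound addition. Viability read by CellTiter-Fluor fluorescence, reagent added after 16 hr compound exposure, then 1 hr at 37C, in the same wells as the caspase read.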

[11] = biological target: Nuclear receptor subfamily 1 group I member 2 (Homo sapiens) (UniProt O75469); test: Human pregnane X receptor (PXR) small molecule agonists, qHTS assay (AID 1346982); also: nearly all actives have a fitted effect of over 35% in size; also: potency is read from the fitted curve at half-maximal effect; as to activation: % is scaled to controls: 0 for no effect and ±100 for the full control effect
Summary of the method: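 PXR-Luc HepG2 reporter cells (CYP3A4-driven luciferase) in 5% charcoal-stripped FBS medium, plated 5 h before compound addition, then treated 24 h at 37C. Luciferase read by ONE-Glo luminescence after 30 min at room temperature.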

[12] = biological target: Nuclear receptor subfamily 1 group I member 2 (Rattus norvegicus) (UniProt Q9R1A7); test: Rat pregnane X receptor (rPXR) activation by small molecules, qHTS assay (AID 1346983); conditions: rPXR luciferase reporter cells, One-Glo luminescence, 24 h; max activation: hits give high values; also: nearly all actives have a fitted effect of over 20% in size; also: potency is read from the fitted curve at half-maximal effect; as to max activation: % is scaled to controls: 0 for no effect and ±100 for the full control effect
Summary of the method: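 Cell-based rPXR luciferase reporter assay, 2,000 cells per well, rested 5hr at 37 C before compound addition in DMSO, then 24 hr at 37 C. One-Glo reagent was added and luminescence read after 30 min at room temperature.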

[13] = biological target: Nuclear receptor subfamily 1 group I member 2 (Homo sapiens) (UniProt O75469); test: CYP3A4 induction through human pregnane X receptor (PXR) by small molecules, qHTS assay (AID 1346984); also: % is scaled to controls: 0 for no effect and ±100 for the full control effect; nearly all actives have a fitted effect of over 40% in size
Summary of the method: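 DPX-2 HepG2 cells carrying a PXR response element and CYP3A4-promoter luciferase construct, treated with compounds 24 hr at 37C. Then P450-Glo CYP3A4 Luciferin-IPA substrate (3uM final) for 3 hr at 37C, One-Glo added, luminescence read.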

[14] = biological target: Nuclear receptor subfamily 1 group I member 2 (Homo sapiens) (UniProt O75469); test: Human pregnane X receptor (PXR) activation by small molecules, qHTS assay (AID 1346985); also: potency is read from the fitted curve at half-maximal effect; nearly all actives have a fitted effect of over 40% in size
Summary of the method: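 DPX-2 cells (HepG2 co-transfected with a PXR response element and a CYP3A4-promoter luciferase construct) were seeded at 2,000 per well, rested 5 hr at 37C, then exposed to DMSO-dissolved compounds for 24 hr. Activation was read as luciferase luminescence.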

[15] = biological target: Acetylcholinesterase (Homo sapiens) (UniProt P22303); test: Acetylcholinesterase (AChE) small molecule antagonists: colormetric cell-based qHTS assay (AID 1347395; calls by dose curve; also: % is scaled to controls: 0 for no effect and ±100 for the full control effect; nearly all actives have a fitted effect of over 30% in size)
Summary of the method: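 Colorimetric readout: DTNB quantifies thiocholine from acetylthiocholine hydrolysed by endogenous AChE of SH-SY5Y cells (2,000/well, plated overnight). Compound pretreatment 30 min, substrate incubation 90 min, both 37 C.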

[16] = biological target: Acetylcholinesterase (Homo sapiens) (UniProt P22303); test: Acetylcholinesterase (AChE) small molecule antagonists: enzyme-based qHTS assay (AID 1347397; calls by dose curve; also: % is scaled to controls: 0 for no effect and ±100 for the full control effect; nearly all actives have a fitted effect of over 55% in size); conditions: Potency: AChE enzyme activity inhibition
Summary of the method: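 Recombinant human AChE, dispensed at 50 mU/mL, was preincubated with Tox21 10K compounds or DMSO vehicle for 30 min at room temperature. DTNB plus acetylthiocholine was then added, and thiocholine was measured colorimetrically after a further 10 min.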

[17] = Human pregnane X receptor (PXR) small molecule agonists, qHTS cell viability counter screen (AID 1346977); also: nearly all actives have a fitted effect of over 50% in size; also: potency is read from the fitted curve at half-maximal effect
Summary of the method: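 Same-well viability read: CellTiter-Fluor added after 23 hr compound exposure, fluorescence measured 1 hr later. Cells were PXR-Luc HepG2 seeded at 2,000/well in 5% charcoal-stripped FBS medium, rested 5 hr before dosing at 37 C.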

[18] = qHTS assay to identify small molecule agonists of the progesterone receptor (PR) signaling pathway - cell viability counter screen (AID 1346799; calls by dose curve; also: potency is read from the fitted curve at half-maximal effect; nearly all actives have a fitted effect of over 45% in size)
Summary of the method: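 Cytotoxicity measured by CellTiter-Glo luminescence (30 min, RT) in the same wells as the PR beta-lactamase agonist read. Those HEK293T cells had 16 h compound treatment at 37 C in 2% charcoal-stripped FBS medium.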

Thyrotropin-releasing hormone receptor (Homo sapiens), sequence (P34981 whole entry, looked up): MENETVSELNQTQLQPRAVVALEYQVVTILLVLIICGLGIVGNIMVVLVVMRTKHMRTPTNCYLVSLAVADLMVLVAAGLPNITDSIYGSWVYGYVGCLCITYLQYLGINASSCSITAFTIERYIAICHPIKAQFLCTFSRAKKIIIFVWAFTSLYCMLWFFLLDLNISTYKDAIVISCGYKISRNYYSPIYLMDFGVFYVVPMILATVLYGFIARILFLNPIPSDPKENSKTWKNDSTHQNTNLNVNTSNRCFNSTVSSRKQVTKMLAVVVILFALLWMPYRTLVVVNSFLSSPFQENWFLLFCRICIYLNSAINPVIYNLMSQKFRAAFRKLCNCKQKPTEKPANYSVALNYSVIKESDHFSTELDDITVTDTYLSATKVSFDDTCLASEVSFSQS
Acetylcholinesterase (Homo sapiens), sequence (P22303 whole entry, looked up): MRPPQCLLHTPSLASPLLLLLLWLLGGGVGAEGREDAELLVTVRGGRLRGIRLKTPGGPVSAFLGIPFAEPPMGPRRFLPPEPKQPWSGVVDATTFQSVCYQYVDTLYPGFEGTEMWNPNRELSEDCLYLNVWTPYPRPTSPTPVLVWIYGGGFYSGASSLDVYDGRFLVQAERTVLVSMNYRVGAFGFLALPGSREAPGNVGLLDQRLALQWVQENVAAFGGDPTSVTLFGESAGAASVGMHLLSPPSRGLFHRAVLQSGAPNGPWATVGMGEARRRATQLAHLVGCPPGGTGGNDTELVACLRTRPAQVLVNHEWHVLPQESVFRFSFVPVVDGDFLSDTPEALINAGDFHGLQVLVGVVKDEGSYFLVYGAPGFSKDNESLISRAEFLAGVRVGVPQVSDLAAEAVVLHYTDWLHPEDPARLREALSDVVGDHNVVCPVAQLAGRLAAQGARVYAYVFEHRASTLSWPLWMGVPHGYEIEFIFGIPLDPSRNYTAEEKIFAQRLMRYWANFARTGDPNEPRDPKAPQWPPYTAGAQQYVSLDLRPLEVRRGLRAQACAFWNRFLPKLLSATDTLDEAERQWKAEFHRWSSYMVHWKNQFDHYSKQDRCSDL
Nuclear receptor subfamily 1 group I member 2 (Homo sapiens), sequence (O75469 whole entry, looked up): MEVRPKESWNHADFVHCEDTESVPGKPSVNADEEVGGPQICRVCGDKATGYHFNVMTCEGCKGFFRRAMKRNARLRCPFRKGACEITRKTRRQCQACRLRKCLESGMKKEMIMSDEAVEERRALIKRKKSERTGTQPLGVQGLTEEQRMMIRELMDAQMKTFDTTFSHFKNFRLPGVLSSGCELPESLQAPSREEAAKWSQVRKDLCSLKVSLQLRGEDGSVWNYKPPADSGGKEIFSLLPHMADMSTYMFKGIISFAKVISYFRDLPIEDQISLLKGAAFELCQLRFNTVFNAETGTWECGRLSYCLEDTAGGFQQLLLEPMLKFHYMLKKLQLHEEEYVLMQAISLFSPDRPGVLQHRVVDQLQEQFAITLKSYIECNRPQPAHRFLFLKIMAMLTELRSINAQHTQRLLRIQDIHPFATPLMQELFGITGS
Nuclear receptor subfamily 1 group I member 2 (Rattus norvegicus), sequence (Q9R1A7 whole entry, looked up): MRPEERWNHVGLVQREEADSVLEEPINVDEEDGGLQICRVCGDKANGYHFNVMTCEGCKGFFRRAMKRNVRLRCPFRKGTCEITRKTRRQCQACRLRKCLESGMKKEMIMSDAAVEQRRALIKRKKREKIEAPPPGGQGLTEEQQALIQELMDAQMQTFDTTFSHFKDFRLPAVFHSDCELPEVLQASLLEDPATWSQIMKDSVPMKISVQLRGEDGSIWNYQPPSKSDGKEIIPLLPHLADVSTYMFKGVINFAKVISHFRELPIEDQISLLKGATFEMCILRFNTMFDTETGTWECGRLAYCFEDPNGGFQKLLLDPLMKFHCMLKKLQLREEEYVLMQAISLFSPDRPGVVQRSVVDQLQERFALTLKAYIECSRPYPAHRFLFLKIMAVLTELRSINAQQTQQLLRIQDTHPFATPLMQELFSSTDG

CCN(CC)CCN1C(=O)CN=C(c2ccccc2F)c2cc(Cl)ccc21
active: Potency [11] 13.3 µM | Potency [14] 14.1 µM
inactive: Potency [1] | Potency [2] | Potency [3] | outcome [4] | Potency [5] | Potency [6] | Potency [7] | Potency [8] | Potency [9] | Potency [10] | max activation [12] 8.1% | Potency [13] | Potency [15] | Potency [16]

CC[C@]1(O)CC[C@H]2[C@@H]3CCC4=CCCC[C@@H]4[C@H]3CC[C@@]21C
active: Potency [11] 23.7 µM | Potency [12] 14.1 µM | Potency [14] 8.91 µM
inactive: Potency [2] | Potency [3] | outcome [4] | Potency [17] | Potency [9] | Potency [10] | Potency [13] | Potency [15] | Potency [16]

CCCCn1cc[n+](C)c1.[Cl][Fe-]([Cl])([Cl])[Cl]
inactive: Potency [1] | Potency [3] | outcome [4] | Potency [17] | Potency [7] | Potency [8] | Potency [9] | Potency [10]

O.O.O.O.O.O.O.O=S(=O)([O-])[O-].[Co+2]
inactive: Potency [2] | Potency [3] | outcome [4] | Potency [17] | Potency [7] | Potency [8] | Potency [9] | Potency [10]

Nc1ccc(N=Nc2ccccc2)cc1
inactive: Potency [2] | Potency [3] | outcome [4] | Potency [5] | Potency [6] | Potency [7] | Potency [9] | Potency [15] | Potency [16]
active: Potency [8] 29.8 µM | Potency [10] 36.4 µM | Potency [11] 27.3 µM

CC[C@H](C)[C@H]1O[C@]2(C=C[C@@H]1C)C[C@@H]1C[C@@H](C/C=C(\C)[C@@H](O[C@H]3C[C@H](OC)[C@@H](O[C@H]4C[C@H](OC)[C@@H](NC)[C@H](C)O4)[C@H](C)O3)[C@@H](C)/C=C/C=C3\CO[C@@H]4[C@H](O)C(C)=C[C@@H](C(=O)O1)[C@]34O)O2
inactive: Potency [15] | Potency [16]
active: Potency [1] 24.3 µM | Potency [18] 13.7 µM | Potency [2] 17.4 µM | Potency [3] 15.5 µM | Potency [17] 6.86 µM | Potency [7] 17.2 µM | Potency [8] 6.11 µM | Potency [9] 6.11 µM | Potency [10] 15.4 µM

CCCCn1cc[n+](C)c1 (tested in a mixture with another compound)
inactive: Potency [1] | Potency [2] | Potency [3] | outcome [4] | Potency [17] | Potency [7] | Potency [8] | Potency [10]

CC1=C2C[C@H]3[C@@H](CC=C4C[C@@H](O)CC[C@@]43C)[C@@H]2CC[C@]12O[C@@H]1C[C@H](C)CN[C@H]1[C@H]2C
inactive: Potency [2] | Potency [3] | outcome [4] | Potency [5] | Potency [6] | Potency [7] | Potency [9] | Potency [11] | Potency [16]

COP(=O)(OC)Oc1ccc([N+](=O)[O-])cc1
inactive: Potency [1] | Potency [2] | Potency [3] | outcome [4] | Potency [5] | Potency [6] | Potency [7] | Potency [8] | Potency [9] | Potency [11]

C=CC(=O)[O][Sn]([CH2]CCC)([CH2]CCC)[CH2]CCC
active: Potency [1] 4.33 µM | Potency [2] 2.45 µM | Potency [3] 1.95 µM | Potency [5] 13.5 µM | Potency [6] 17.4 µM | Potency [17] 0.686 µM | Potency [7] 2.43 µM | Potency [8] 0.686 µM | Potency [10] 3.86 µM | Potency [11] 0.172 µM
inactive: Potency [15] | Potency [16]

O=S(=O)(NS(=O)(=O)C(F)(F)F)C(F)(F)F
active: Potency [17] 60.9 µM | Potency [8] 48.4 µM | Potency [11] 60.9 µM
inactive: Potency [1] | Potency [2] | Potency [3] | outcome [4] | Potency [7] | Potency [10] | Potency [16]
